Assay results as given in PubChem BioAssay AID1159580 (chemical genetic matrix, 2015).
Several values for one entry are separate records, joined by “and”; a condition that tells them apart may be missing. Equal entries are not always repeated. The campaign covered roughly 5,500 compounds. About 2,000 (36%) were called active. Roughly 18% stayed inconclusive and do not appear here. Rule as the data show it: active = normalized growth mostly below about 0.91 (no sharp cut-off); inconclusive = no clear call, values can overlap the other calls; inactive = mostly above about 0.92. Some of the results follow.

Test: chemical genetic growth profiling, strain panel (AID 1159580);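 also: tested at 20 µM; growth read once vehicle control cultures reached saturation at 30 °C; 1 = growth at the plate median or of vehicle wells; lower values mean less growth of the strain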
Settings: growth OD

Measured: normalized growth

O=C(O)CC[N+](=O)[O-]
inactive: S. cerevisiae deletion strains, locus YJR075W, strain HOC1, stronger effect = lower value 0.987 | S. cerevisiae deletion strains, locus YKL009W, strain mrt4, stronger effect = lower value 0.971 | S. cerevisiae deletion strains, locus YKL068W, stronger effect = lower value 0.978 | S. cerevisiae deletion strains, locus YKL085W, strain MDH1 (second series), stronger effect = lower value 1.01 | S. cerevisiae deletion strains, locus YKL085W, strain MDH1, stronger effect = lower value 1.01 | S. cerevisiae deletion strains, locus YKL160W, strain elf1, stronger effect = lower value 1 | S. cerevisiae deletion strains, locus YKL190W, strain CNB1, stronger effect = lower value 0.986 | S. cerevisiae deletion strains, locus YKR001C, strain vps1, stronger effect = lower value 0.982 | S. cerevisiae deletion strains, locus YKR026C, strain gcn3, stronger effect = lower value 1 | S. cerevisiae deletion strains, locus YKR091W, strain srl3, stronger effect = lower value 0.993 | S. cerevisiae deletion strains, locus YLL001W, strain dnm1, stronger effect = lower value 0.981 | S. cerevisiae deletion strains, locus YLL026W, stronger effect = lower value 1.01 | S. cerevisiae deletion strains, locus YLL041C, strain sdh2, stronger effect = lower value 1 | S. cerevisiae deletion strains, locus YLR027C, strain aat2, stronger effect = lower value 1.01 | S. cerevisiae deletion strains, locus YLR039C, strain RIC1, stronger effect = lower value 0.903 | S. cerevisiae deletion strains, locus YLR058C, strain SHM2, stronger effect = lower value 0.991 | S. cerevisiae deletion strains, locus YLR102C, strain apc9, stronger effect = lower value 0.979 | S. cerevisiae deletion strains, locus YLR113W, strain HOG1, stronger effect = lower value 1.02 | S. cerevisiae deletion strains, locus YLR221C, strain rsa3, stronger effect = lower value 1.03 | S. cerevisiae deletion strains, locus YLR258W, strain gsy2, stronger effect = lower value 1.03 | S. cerevisiae deletion strains, locus YLR262C, strain YPT6 (second series), stronger effect = lower value 0.989 | S. cerevisiae deletion strains, locus YLR262C, strain YPT6, stronger effect = lower value 0.908 | S. cerevisiae deletion strains, locus YLR268W, strain sec22, stronger effect = lower value 0.988 | S. cerevisiae deletion strains, locus YLR320W, strain mms22, stronger effect = lower value 1.03 | S. cerevisiae deletion strains, locus YLR330W, strain CHS5, stronger effect = lower value 0.982 | S. cerevisiae deletion strains, locus YLR342W, strain FKS1 (second series), stronger effect = lower value 0.998 | S. cerevisiae deletion strains, locus YLR342W, strain FKS1, stronger effect = lower value 1.01 | S. cerevisiae deletion strains, locus YLR357W, strain rsc2, stronger effect = lower value 0.993 | S. cerevisiae deletion strains, locus YLR370C, strain arc18, stronger effect = lower value 1 | S. cerevisiae deletion strains, locus YLR371W, strain rom2, stronger effect = lower value 0.969 | S. cerevisiae deletion strains, locus YLR384C, strain iki3, stronger effect = lower value 0.988 | S. cerevisiae deletion strains, locus YLR418C, strain cdc73, stronger effect = lower value 1 | S. cerevisiae deletion strains, locus YML016C, strain PPZ1, stronger effect = lower value 0.993 | S. cerevisiae deletion strains, locus YML032C, strain rad52, stronger effect = lower value 0.973 | S. cerevisiae deletion strains, locus YML120C, strain ndi1, stronger effect = lower value 0.999 | S. cerevisiae deletion strains, locus YML124C, strain tub3, stronger effect = lower value 0.98 | S. cerevisiae deletion strains, locus YMR058W, strain fet3, stronger effect = lower value 1.03 | S. cerevisiae deletion strains, locus YMR078C, strain ctf18, stronger effect = lower value 0.976 | S. cerevisiae deletion strains, locus YMR125W, strain sto1, stronger effect = lower value 0.988 | S. cerevisiae deletion strains, locus YMR129W, stronger effect = lower value 0.996 | S. cerevisiae deletion strains, locus YMR205C, strain PFK2, stronger effect = lower value 0.983 | S. cerevisiae deletion strains, locus YMR223W, strain ubp8, stronger effect = lower value 0.977 | S. cerevisiae deletion strains, locus YMR231W, strain pep5, stronger effect = lower value 0.986 | S. cerevisiae deletion strains, locus YMR263W, strain SAP30, stronger effect = lower value 0.985 and 1 | S. cerevisiae deletion strains, locus YMR307W, strain GAS1, stronger effect = lower value 0.924 | S. cerevisiae deletion strains, locus YNL067W, strain RPL9B, stronger effect = lower value 0.991 | S. cerevisiae deletion strains, locus YNL071W, strain lat1, stronger effect = lower value 1.01 | S. cerevisiae deletion strains, locus YNL128W, strain TEP1, stronger effect = lower value 0.981 | S. cerevisiae deletion strains, locus YNL153C, strain GIM3, stronger effect = lower value 0.994 | S. cerevisiae deletion strains, locus YNL175C, strain NOP13, stronger effect = lower value 0.992 | S. cerevisiae deletion strains, locus YNL183C, strain NPR1, stronger effect = lower value 0.953 | S. cerevisiae deletion strains, locus YNL197C, strain WHI3, stronger effect = lower value 1.01 | S. cerevisiae deletion strains, locus YNL209W, strain ssb2, stronger effect = lower value 1.01 | S. cerevisiae deletion strains, locus YNL224C, strain SQS1, stronger effect = lower value 0.992 | S. cerevisiae deletion strains, locus YNL233W, strain BNI4, stronger effect = lower value 1 | S. cerevisiae deletion strains, locus YNL248C, strain rpa49, stronger effect = lower value 0.996 | S. cerevisiae deletion strains, locus YNL250W, strain rad50, stronger effect = lower value 0.978 | S. cerevisiae deletion strains, locus YNL271C, strain bni1, stronger effect = lower value 0.974 | S. cerevisiae deletion strains, locus YNL298W, strain CLA4, stronger effect = lower value 0.98 | S. cerevisiae deletion strains, locus YNL307C, strain MCK1, stronger effect = lower value 0.982 | S. cerevisiae deletion strains, locus YNL322C, strain KRE1 (second series), stronger effect = lower value 0.989 | S. cerevisiae deletion strains, locus YNL322C, strain KRE1, stronger effect = lower value 0.987 and 1.01 | S. cerevisiae deletion strains, locus YNR049C, strain mso1, stronger effect = lower value 1 | S. cerevisiae deletion strains, locus YNR052C, strain pop2, stronger effect = lower value 0.979 | S. cerevisiae deletion strains, locus YOL006C, strain TOP1, stronger effect = lower value 1.01 | S. cerevisiae deletion strains, locus YOL012C, strain htz1 0.756 | S. cerevisiae deletion strains, locus YOL147C, strain pex11, stronger effect = lower value 0.985 | S. cerevisiae deletion strains, locus YOR001W, strain rrp6, stronger effect = lower value 1.03 | S. cerevisiae deletion strains, locus YOR061W, strain CKA2, stronger effect = lower value 0.992 | S. cerevisiae deletion strains, locus YOR069W, strain VPS5, stronger effect = lower value 0.99 | S. cerevisiae deletion strains, locus YOR070C, strain gyp1, stronger effect = lower value 0.999 | S. cerevisiae deletion strains, locus YOR080W, strain dia2, stronger effect = lower value 1 | S. cerevisiae deletion strains, locus YOR083W, strain WHI5 (second series), stronger effect = lower value 0.995 | S. cerevisiae deletion strains, locus YOR083W, strain WHI5, stronger effect = lower value 0.999 | S. cerevisiae deletion strains, locus YOR106W, strain vam3, stronger effect = lower value 0.99 | S. cerevisiae deletion strains, locus YOR136W, strain idh2, stronger effect = lower value 0.986 | S. cerevisiae deletion strains, locus YOR144C, strain elg1, stronger effect = lower value 0.97 | S. cerevisiae deletion strains, locus YOR184W, strain ser1, stronger effect = lower value 0.968 | S. cerevisiae deletion strains, locus YOR231W, strain MKK1, stronger effect = lower value 0.971 | S. cerevisiae deletion strains, locus YOR265W, strain rbl2, stronger effect = lower value 0.997 | S. cerevisiae deletion strains, locus YOR270C, strain vph1, stronger effect = lower value 1.04 | S. cerevisiae deletion strains, locus YOR290C, strain snf2, stronger effect = lower value 0.982 | S. cerevisiae deletion strains, locus YOR316C, strain cot1, stronger effect = lower value 0.989 | S. cerevisiae deletion strains, locus YPL051W, strain arl3, stronger effect = lower value 1.03 | S. cerevisiae deletion strains, locus YPL055C, strain LGE1, stronger effect = lower value 0.972 and 1.02 | S. cerevisiae deletion strains, locus YPL078C, strain atp4, stronger effect = lower value 0.981 | S. cerevisiae deletion strains, locus YPL106C, strain sse1, stronger effect = lower value 1.04 | S. cerevisiae deletion strains, locus YPL240C, strain hsp82, stronger effect = lower value 1.01 | S. cerevisiae deletion strains, locus YPL241C, strain CIN2, stronger effect = lower value 0.941 | S. cerevisiae deletion strains, locus YPL256C, strain CLN2, stronger effect = lower value 0.991 | S. cerevisiae deletion strains, locus YPR119W, strain clb2, stronger effect = lower value 0.993 | S. cerevisiae deletion strains, locus YPR141C, strain kar3, stronger effect = lower value 0.979 | S. cerevisiae deletion strains, locus YPR163C, strain tif3, stronger effect = lower value 0.986 | S. cerevisiae deletion strains, locus YPR167C, strain met16, stronger effect = lower value 0.996 | S. cerevisiae deletion strains, strain wtn01, stronger effect = lower value 1.01 | S. cerevisiae strains, strain wild type, stronger effect = lower value 0.999
